According to PubChem BioAssay (NCI):
This is part of a sample that, as a whole, favours compounds with a hit. Of some 83,000 tested, about 20% had one in any assay.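 Assay: single dose, 48 h. Readout: percent growth (0 = no net growth; negative = cell death). Active: <10.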 Values without a mark were called inactive. The source made the active and inactive calls.

What was measured:
Assay in all cases: NCI-60 one-dose screen, 48 h (100 = growth as untreated, 0 = no growth, -100 = all killed)
Conditions in all cases: 10 µM unless noted
SK-MEL-2 melanoma = test system: SK-MEL-2 melanoma
SN12C renal = test system: SN12C renal
UO-31 renal = test system: UO-31 renal
TK-10 renal = test system: TK-10 renal
ACHN renal = test system: ACHN renal
CAKI-1 renal = test system: CAKI-1 renal
CCRF-CEM leukemia = test system: CCRF-CEM leukemia
MOLT-4 leukemia = test system: MOLT-4 leukemia
SR leukemia = test system: SR leukemia
RPMI-8226 leukemia = test system: RPMI-8226 leukemia
OVCAR-8 ovarian = test system: OVCAR-8 ovarian
OVCAR-5 ovarian = test system: OVCAR-5 ovarian
OVCAR-4 ovarian = test system: OVCAR-4 ovarian
SK-OV-3 ovarian = test system: SK-OV-3 ovarian
IGROV1 ovarian = test system: IGROV1 ovarian
OVCAR-3 ovarian = test system: OVCAR-3 ovarian
NCI/ADR-RES ovarian = test system: NCI/ADR-RES ovarian
HS 578T breast = test system: HS 578T breast

| Structure (SMILES) | growth (SK-MEL-2 melanoma) | growth (SN12C renal) | growth (UO-31 renal) | growth (TK-10 renal) | growth (ACHN renal) | growth (CAKI-1 renal) | growth (CCRF-CEM leukemia) | growth (MOLT-4 leukemia) | growth (SR leukemia) | growth (RPMI-8226 leukemia) | growth (OVCAR-8 ovarian) | growth (OVCAR-5 ovarian) | growth (OVCAR-4 ovarian) | growth (SK-OV-3 ovarian) | growth (IGROV1 ovarian) | growth (OVCAR-3 ovarian) | growth (NCI/ADR-RES ovarian) | growth (HS 578T breast) |
| --- | --- | --- | --- | --- | --- | --- | --- | --- | --- | --- | --- | --- | --- | --- | --- | --- | --- | --- |
| COc1cc(-c2n[nH]nc2-c2ccc3c(c2)OCCO3)cc(OC)c1OC | 26.6% | 31% | 27.1% | 52.4% | 12.3% | 18.4% | 5.78% (active) | 5.49% (active) | 9.29% (active) | 0.653% (active) | 9.51% (active) | 11.7% | 34.8% | 3.32% (active) | 21.9% | -33.9% (active) | 2.71% (active) | – |
| COc1cc(OC)c(C(=O)/C=C/c2cccc(C(F)(F)F)c2)c(OC)c1 | -16.1% (active) | 19.2% | 26.9% | 15.1% | 3.47% (active) | 33.8% | 4.41% (active) | 1.4% (active) | 6.07% (active) | 1.61% (active) | 14.1% | 42.4% | 31.4% | – | 11.8% | 17.5% | 17.1% | 15.4% |
| COc1cc(C(=O)OCCCCCCCCCCC[P+](c2ccccc2)(c2ccccc2)c2ccccc2)ccc1O | -32.1% (active) | -70.1% (active) | -8.76% (active) | 8.26% (active) | -1.87% (active) | -73.2% (active) | -32.3% (active) | -50.9% (active) | -58.7% (active) | -9.32% (active) | -62% (active) | 22.6% | -11.2% (active) | -1.8% (active) | 11.6% | – | 50.6% | -13.3% (active) |
| O=C(O)C(Cc1ccccc1)N1C(=O)/C(=C/C(Cl)=C/c2ccc([N+](=O)[O-])cc2)SC1=S (stereo unspecified) | 9.02% (active) | 8.76% (active) | 29.4% | 50.1% | 40.7% | 6.47% (active) | 4.14% (active) | 0.405% (active) | 5.32% (active) | -6.22% (active) | 12.1% | 137% | 7.24% (active) | 83.4% | 36.3% | 10.7% | 68.7% | 44.6% |
| COc1ccc(-c2nc3sccn3c2-c2ccnc(NCCCNS(=O)(=O)c3ccc(F)cc3)n2)cc1 | -0.52% (active) | 14.3% | 4.56% (active) | 52.9% | 2.12% (active) | 21.8% | 9.5% (active) | 6.65% (active) | 14.8% | 5.74% (active) | 6.98% (active) | 77% | 17.1% | 39.5% | – | 20.9% | -5.58% (active) | 32.5% |
| CCOC(=O)C1=C(C)NC(=O)NC1c1ccc(OCC(=O)N/N=C/c2ccc(Cl)cc2)cc1 (stereo unspecified) | 94.3% | 97% | 93.7% | 99% | 96.8% | 99.8% | 92.1% | 92.3% | 68.7% | 90.1% | 95.2% | 87.9% | 95.1% | 88.9% | 94.9% | 99.8% | 106% | – |
| COc1cccc(/C=C/C(=O)c2sc(Nc3ccc(O)cc3)nc2C)c1 | 79.9% | 86.2% | 62% | 114% | 98.1% | 105% | 13.3% | 30.8% | 35.8% | 4.79% (active) | 99.4% | 111% | 96.9% | 103% | 88.1% | 75.7% | 99% | 103% |
| O=C(Nc1ccc(Cl)cc1)c1cc(-c2ccc(F)cc2)c2sc(=O)[nH]c2n1 | 14.3% | 11.9% | 4.68% (active) | 20.8% | 2.34% (active) | -12.7% (active) | 16.8% | 13.9% | 16.6% | 10.9% | 13% | 72.2% | -0.62% (active) | – | 29.3% | 14% | 3.43% (active) | 29.4% |
| C=CCN=C1NC(=O)/C(=C/c2cc(C(C)(C)C)c(O)c(C(C)(C)C)c2)S1 | 40.1% | 91% | 67% | 79.4% | 87% | 47.8% | 69.4% | 47.4% | 32.9% | 92.1% | 95.8% | 92.1% | 70.3% | 74.8% | 85.7% | 46.9% | 70% | 76.9% |
